Screening data (PubChem BioAssay)
Most compounds without a hit are left out; they make up all but 10% or so of the library.
CtBP-E1A blk: blocks the CtBP interaction with E1A; activity change, % (no concentration beside the values); hit rate 0.49% among 340,000; AlphaScreen GST-E1A/His-CtBP binding, 1536-well; stronger effect = lower value; in the data active = activity change below about -65%; inconclusive = mostly about -30% to -63%; note: % is set by controls: 0 for no effect and ±100 for the full control effect
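Homogeneous bead-based format: GST-tagged E1A captured on glutathione donor beads, His-tagged CtBP on nickel acceptor beads; compounds precede bead addition by 2 h at 37 °C.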
JMJD2A Tudor inh: blocks the human JMJD2A Tudor domain. O75164. AlphaScreen JMJD2A-Tudor / H3K4me3 peptide binding. Potency, µM (titrated, usually from 114 µM), for the others: at the top dose activity change, negative = inhibition, actives largely listed as inhibitors. hit rate 4.4% among 390,000. AID 504339; note: potency is the fitted concentration of half-maximal effect; % is set by controls: 0 for no effect and ±100 for the full control effect; nearly all actives have a fitted effect of over 50% in size
HP1b chromo inh: HP1-beta chromodomain-methylated histone interaction inhibition. P83916. AlphaScreen HP1-beta / biotin-H3K9me3 peptide binding. Potency, µM (series often up to 114 µM), for the others: at the top dose activity change, negative = inhibition, usual class: inhibitors. hit rate 0.56% among 390,000; note: potency is the fitted concentration of half-maximal effect; nearly all actives have a fitted effect of over 70% in size
Target sequence (P83916 whole entry, looked up): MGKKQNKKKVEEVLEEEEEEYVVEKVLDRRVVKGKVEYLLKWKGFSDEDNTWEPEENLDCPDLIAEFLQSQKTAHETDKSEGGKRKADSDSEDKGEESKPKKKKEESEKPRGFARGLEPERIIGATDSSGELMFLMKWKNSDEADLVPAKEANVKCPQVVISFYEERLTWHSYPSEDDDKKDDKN
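HP1-beta protein (50 nM final) preincubated 30 min at room temperature with biotinylated H3(1-18)K9me3 peptide (50 nM) in PBS pH 7.4, 0.01% Tween-20, then compound added for 30 min. AlphaScreen streptavidin donor/nickel chelate acceptor beads (10 ug/mL final), 30 min dark, luminescence read.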
BAZ2B block: blocks human BAZ2B; Q9UIF8; AID 504333; Potency, µM (series often up to 114 µM), for the others: top-dose activity change, negative = inhibition, usual class: inhibitors; hit rate 4.4% among 360,000; AlphaScreen BAZ2B-H3K14Ac peptide displacement; note: potency is the fitted concentration of half-maximal effect; % is set by controls: 0 for no effect and ±100 for the full control effect; nearly all actives have a fitted effect of over 60% in size
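Multi-concentration screen (max 110 uM) measuring displacement of acetylated histone H3 peptide from BAZ2B by AlphaScreen, using 50 nM protein, 50 nM peptide and 10 ug/mL streptavidin donor plus Ni-chelate acceptor beads.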
Six1-Eya2 inh: blocks human Six1 binding to Eya2; Q15475+O00167; AlphaScreen GST-Six1/His-Eya2 binding, biochemical; stronger effect = lower value; activity change, % (concentration not given with the values); hit rate 0.56% among 360,000; AID 651725; in the data active = activity change below about -65%; inconclusive = mostly about -30% to -63%; note: % is set by controls: 0 for no effect and ±100 for the full control effect
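Compounds are tested against tagged Six1 and Eya2 proteins bridged by glutathione donor and nickel acceptor beads; after a one-hour incubation at 37 °C without light, AlphaScreen emission is recorded.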
G9a inh: G9a (human) methyltransferase inhibition | Q96KQ7 | G9a H3K9 monomethylation, AlphaScreen, 2 h | Potency, µM (top dose mostly 102 µM), for inactives: top-dose activity, negative = inhibition, hits mostly inhibitors | hit rate 8.8% among 350,000; note: potency is the fitted concentration of half-maximal effect; % is set by controls: 0 for no effect and ±100 for the full control effect; nearly all actives have a fitted effect of over 75% in size
Target sequence (Q96KQ7 913-1193 limits assumed): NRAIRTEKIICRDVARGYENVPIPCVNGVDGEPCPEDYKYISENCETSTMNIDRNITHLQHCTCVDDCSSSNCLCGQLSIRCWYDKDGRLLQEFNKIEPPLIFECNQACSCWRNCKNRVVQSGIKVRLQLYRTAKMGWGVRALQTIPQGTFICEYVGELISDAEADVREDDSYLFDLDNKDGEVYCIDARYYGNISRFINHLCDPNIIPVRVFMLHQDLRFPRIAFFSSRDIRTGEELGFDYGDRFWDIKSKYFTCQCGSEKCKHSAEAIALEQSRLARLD
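Chemiluminescent proximity detection of H3K9 monomethylation, read after 10 min bead incubation in the dark. Reaction: 20 nM G9a, 500 nM biotin-H3K9 peptide, 20 uM SAM cofactor, 2 h, room temperature, following 15 min enzyme-compound preincubation.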
Starred values were filed as active, the others as inactive; ? = inconclusive; / = not tested or not shown; [ ] = remark or other dose. Unless noted, calls come from the whole dose curve; as a rule, active = well fitted inhibition curve with a large enough effect; inconclusive = small, poorly fitted or top-dose-only effect; inactive = no such curve, though single readings can be large or run the other way.

SMILES | CtBP-E1A blk | JMJD2A Tudor inh | HP1b chromo inh | BAZ2B block | Six1-Eya2 inh | G9a inh
CC(C)(C)S(=O)(=O)/C(C#N)=N/Nc1ccc(S(N)(=O)=O)cc1 | 8 | 89µM* | 27% | -23% | 6 | -24%
O=C(CCCCCn1c(=O)[nH]c2ccccc2c1=O)NCc1cccc(Cl)c1 | / | -16% | 3% | 0% | / | 6%[59 µM]
COc1ccc(-c2sc3ccccc3c2-c2ccc(OCCN3CCCCC3)cc2)cc1 | -6 | 45µM* | -15% | / | -10 | /
COc1ccc(Cl)cc1NC(=O)CCn1cnc2ccccc2c1=O | 6 | -14% | 19% | -4% | 1 | ?
COc1ccc(/C=C/C(=O)c2ccccn2)cc1 | 1 | -25% | 5% | ? | 1 | 40µM*
Fc1ccc(Nc2nc3ccccc3c3nncn23)c(Cl)c1 | / | 3% | 25% | -13% | / | 5%[59 µM]
COc1cccc(NC(=O)C(=O)NCCCn2ccnc2)c1 | 0 | -23% | 1% | 79µM* | -3 | -17%
CC1=NN(c2ccccc2)C(=O)C1N=Nc1ccccc1 (centres undefined) | -18 | ? | ? | 3.2µM* | -21 | 0.89µM*
COCCCN1C(=O)C(=O)/C(=C(/O)c2ccc(S(=O)(=O)N3CCOCC3)cc2)C1c1cccc(Cl)c1 (centres undefined) | 2 | -27% | 25% | -29% | 0 | ?
CCc1ccccc1NC(=O)CSc1nnc(-c2ccc(OC)cc2)s1 | / | -3% | 19%[57 µM] | 7% | / | 31%[59 µM]
CC(=O)Nc1nc2ccccc2n1CCN1CCOCC1 | 6 | 4.5µM* | -13% | -37% | 5 | ?
CC(=O)Nc1cccc(-c2csc(NCc3ccccc3)n2)c1 | -7 | 13µM* | ? | 20µM* | -5 | 11µM*
Cc1c(NC(=O)C2CC=CCC2C(=O)O)c(=O)n(-c2ccccc2)n1C (centres undefined) | 6 | -19% | 11% | 79µM* | -7 | -47%[12.7 µM]
COc1ccc(S(=O)(=O)N2CCCCCC2)cc1C(=O)N(C)Cc1cccs1 | -3 | -8% | 24% | -4% | -4 | 8%[0.501 µM]
CN(CC(=O)NC(=O)NCc1ccccc1)Cc1ccc(Cl)cc1 | -13 | 16% | 45% | -3% | 3 | 45µM*
CCN(CC)C1CCS(=O)(=O)C1 (centres undefined) | -3 | -1% | 32% | -3% | -2 | -1%
CCOC(=O)/C=C1/N(C)c2ccccc2C1(C)C | -5 | -7% | 35% | -18% | 56 | 4%
COCCNC(=O)/C(C#N)=C/c1c(N2CCN(c3ccc(OC)cc3)CC2)nc2c(C)cccn2c1=O | -14 | 50µM* | -13% | 40µM* | -29 | 28µM*
COc1ccc(-n2cnc3c(sc4nc(N5CCOCC5)c5c(c43)CCCC5)c2=O)cc1 | 3 | -4% | 4% | / | 0 | 5%
Cc1cc(SCC(=O)NCC2CCCO2)nc2ccccc12 (centres undefined) | -2 | -3% | 33% | -3% | 5 | -24%
CN(C)Cc1cc(C(C)(C)C)cc(C(C)(C)C)c1O | -4 | -11%[11.4 µM] | 55% | -1% | 4 | 7%[12.7 µM]
Cc1ccc(C(NC(=O)N2CCOCC2)C(Cl)Cl)cc1F (centres undefined) | 3 | -6% | 2% | -2% | 8 | 45µM*
Cc1ccc(NC(=O)CN(C)C(=O)C(C)OC(=O)c2ccccc2NCCO)cc1 (centres undefined) | -5 | 7% | 21% | ? | 1 | ?
c1cncc(CNc2ncnc3ccc(-c4ccc5c(c4)OCCO5)cc23)c1 | / | ? | 25% | -9% | / | 12%[12.7 µM]
COc1ccccc1N1CCN(C(=O)c2ccccc2SCC(=O)NCc2ccco2)CC1 | -7 | -22% | 19% | -4% | 6 | 50µM*
O=C(O)c1cc(Cl)c2c(c1)[C@@H]1C=CC[C@@H]1[C@H](c1ccc(S(=O)(=O)N3CCOCC3)cc1)N2 | -8 | 79µM* | -22% | 50µM* | ? | 22µM*
